Test results from PubChem BioAssay (EPA / NIEHS).
Records with an inconclusive call do not appear. Activity calls are given as the source filed them. The calls were made as follows, unless noted: active = hit-call score of the fitted dose curve at least 0.9, where 1 is the maximum; inactive = score below 0.9.

Assays:
[1] = BSK_3C_VCAM1: BioMAP Diversity Plus: 3C Assay for Vascular cell adhesion molecule 1 (VCAM1) Biomarker Activity (AID 2282999); conditions: BioMAP 3C HUVEC, VCAM1 ELISA, cytokine-stimulated; actives raise or lower the signal
Method in brief: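 Human umbilical vein endothelial cells (3C system), biomarker read by ELISA 24 h after dosing; bidirectional fit against DMSO baseline. Cytotoxicity tracked by SRB total-protein staining in parallel cultures at biomarker time.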

[2] = BSK_4H_Eotaxin3: BioMAP Diversity Plus: 4H Assay for Eotaxin 3 Biomarker Activity (AID 2283000); conditions: primary human endothelial cells (HUVEC); actives raise or lower the signal
Method in brief: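 Chemicals were added to human umbilical vein endothelium cultures, and Eotaxin-3 was quantified by ELISA at 24 h. Values were derived by bidirectional fitting with DMSO serving as negative control and activity baseline.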

[3] = target: human Peroxisome Proliferator-activated Receptor alpha (PPARa), PPARA (gene 5465) (UniProt Q07869); assay: ATG_PPARa_TRANS: Attagene TRANS-FACTORIAL HepG2 Assay for human Peroxisome Proliferator-activated Receptor alpha (PPARa) (AID 2283001; active = hit-call score of the fitted dose curve at least 0.9, where 1 is the maximum)
Method in brief: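 HepG2 cells transiently transfected with multiplexed GAL4-UAS reporters driven by exogenous chimeric NR-Gal4 proteins; reporter mRNA measured after 24 h dosing. Read-out by RT-PCR, 6-FAM labelling, HpaI digestion and capillary electrophoresis; gain of signal versus DMSO.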

[4] = read-out: Intercellular Adhesion Molecule 1 (ICAM1), ICAM1 (gene 3383); assay: BSK_3C_ICAM1: BioMAP Diversity Plus: 3C Assay for Intercellular Adhesion Molecule 1 (ICAM1) Biomarker Activity (AID 2283003); conditions: primary human endothelial cells (HUVEC); actives raise or lower the signal
Method in brief: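 HUVEC primary cells stimulated under 3C conditions; ICAM1 measured by ELISA 24 h after compound dosing. Curves fitted bidirectionally against the DMSO baseline. Overt cytotoxicity checked by SRB staining of parallel cultures.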

[5] = BSK_3C_Proliferation: Cell Proliferation Assessment in the BioMAP Diversity Plus: 3C Assay (AID 2283006); conditions: primary human endothelial cells (HUVEC);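 as to AC50: potency may reflect either rise or fall in cell number versus DMSO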
Method in brief: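 Subconfluent HUVEC (3C system) cultured with chemical; relative cell number read at 48 h by sulforhodamine B total-protein staining (0.1% SRB after 10% TCA fixation, 560 nm). Bidirectional fit relative to DMSO.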

[6] = target: Nuclear receptor subfamily 1 group I member 2 (Homo sapiens) (UniProt O75469); assay: ATG_PXR_TRANS: Attagene TRANS-FACTORIAL HepG2 Assay for human Pregnane X Receptor (PXR) (AID 2283008; active = hit-call score of the fitted dose curve at least 0.9, where 1 is the maximum)
Method in brief: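 Fluorescence intensity of FAM-labelled, HpaI-digested reporter amplicons, separated by capillary electrophoresis, quantifies induction. HepG2 cells with PXR-Gal4 trans-reporter system were exposed 24 h; DMSO defines baseline.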

[7] = target: Retinoic acid receptor RXR-alpha (Homo sapiens) (UniProt P19793); assay: ATG_RXRa_TRANS: Attagene TRANS-FACTORIAL HepG2 Assay for human Retinoid X Receptor alpha (RXRa) (AID 2283012; active = hit-call score of the fitted dose curve at least 0.9, where 1 is the maximum)
Method in brief: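 HepG2 cells transiently transfected with GAL4-UAS reporter units and chimeric RXRa-Gal4 protein, treated 24 h. Reporter mRNA measured by RT-PCR, fluorescent labelling, HpaI digestion and capillary electrophoresis. Induction fitted against DMSO.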

[8] = target: human Retinoid X Receptor beta (RXRb), RXRB (gene 6257) (UniProt P28702); assay: ATG_RXRb_TRANS: Attagene TRANS-FACTORIAL HepG2 Assay for human Retinoid X Receptor beta (RXRb) (AID 2283013; active = hit-call score of the fitted dose curve at least 0.9, where 1 is the maximum)
Method in brief: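 HepG2 cells were transiently transfected with multiplexed GAL4-UAS reporters and a chimeric RXRb-Gal4 construct, then exposed for 24 h. Reporter mRNA was quantified by RT-PCR, FAM labeling, HpaI digestion and capillary electrophoresis; gain of signal was scored against DMSO.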

[9] = read-out: E-selectin (Homo sapiens) (UniProt P16581); assay: BSK_3C_Eselectin: BioMAP Diversity Plus: 3C Assay for Eselectin Biomarker Activity (AID 2283015); conditions: primary human endothelial cells (HUVEC); actives raise or lower the signal
Method in brief: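 ELISA read-out of E-selectin on endothelial monolayers after 24 h chemical treatment. Human umbilical vein primary cells served as the system, with DMSO defining baseline activity for bidirectional fitting.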

[10] = read-out: Interleukin-1 alpha (IL1a), IL1A (gene 3552); assay: BSK_BE3C_IL1a: BioMAP Diversity Plus: BE3C Assay for Interleukin-1 alpha (IL1a) Biomarker Activity (AID 2283016); conditions: primary human bronchial epithelial cells; actives raise or lower the signal
Method in brief: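 Human primary bronchial epithelial cells, 24 h chemical exposure; IL-1a quantified by ELISA, fitted bidirectionally against DMSO. Cytotoxicity assessed in parallel by SRB total-protein staining at the time of measurement.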

[11] = read-out: Monocyte Chemoattractant Protein-1 (MCP1), CCL2 (gene 6347); assay: BSK_3C_MCP1: BioMAP Diversity Plus: 3C Assay for Monocyte Chemoattractant Protein-1 (MCP1) Biomarker Activity (AID 2283017); conditions: primary human endothelial cells (HUVEC); actives raise or lower the signal
Method in brief: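 ELISA read-out of MCP-1 from human umbilical vein endothelial cell cultures harvested 24 h post-dosing. Gain or loss of signal was fitted relative to DMSO.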

[12] = read-out: Human Leukocyte Antigen - DR isotype (HLADR), HLA-DRA (gene 3122); assay: BSK_3C_HLADR: BioMAP Diversity Plus: 3C Assay for Human Leukocyte Antigen - DR isotype (HLADR) Biomarker Activity (AID 2283019); conditions: primary human endothelial cells (HUVEC); actives raise or lower the signal
Method in brief: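 ELISA readout of surface HLA-DR on human umbilical vein endothelium, taken 24 h after chemical treatment. Gain- and loss-of-signal were both fitted relative to DMSO.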

[13] = target: human Peroxisome Proliferator-activated Receptor delta (PPARd), PPARD (gene 5467) (UniProt Q03181); assay: ATG_PPARd_TRANS: Attagene TRANS-FACTORIAL HepG2 Assay for human Peroxisome Proliferator-activated Receptor delta (PPARd) (AID 2283002; active = hit-call score of the fitted dose curve at least 0.9, where 1 is the maximum)
Method in brief: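 HepG2 cells transiently transfected with GAL4-UAS multiplexed reporter units driven by exogenous chimeric NR-GAL4 proteins; 24 h compound exposure. Reporter mRNA measured by RT-PCR, 6-FAM primer extension, HpaI digestion and capillary electrophoresis; gain of signal fitted relative to DMSO.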

[14] = target: Peroxisome proliferator-activated receptor gamma (Homo sapiens) (UniProt P37231); assay: ATG_PPARg_TRANS: Attagene TRANS-FACTORIAL HepG2 Assay for human Peroxisome Proliferator-activated Receptor-gamma (PPARg) (AID 2283007; active = hit-call score of the fitted dose curve at least 0.9, where 1 is the maximum)
Method in brief: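 Transient transfection of HepG2 with GAL4-UAS-driven reporter units; chemical dosing 24 h; total RNA → oligo(dT) RT → PCR with reporter primers → 6-FAM primer extension → HpaI digest 2 h 37 C → capillary electrophoresis. Positive direction vs DMSO.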

[15] = read-out: Monocyte Chemoattractant Protein-1 (MCP1), CCL2 (gene 6347); assay: BSK_4H_MCP1: BioMAP Diversity Plus: 4H Assay for Monocyte Chemoattractant Protein-1 (MCP1) Biomarker Activity (AID 2283018); conditions: primary human endothelial cells (HUVEC); actives raise or lower the signal
Method in brief: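 Human umbilical vein endothelial cells (4H system) exposed to chemicals for 24 h in 96-well format. MCP-1 measured by ELISA; bidirectional fitting against DMSO, with SRB total-protein staining in parallel cultures for cytotoxicity.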

[16] = target: human Thyroid Receptor alpha (THRa1), THRA (gene 7067) (UniProt P10827); assay: ATG_THRa1_TRANS: Attagene TRANS-FACTORIAL HepG2 Assay for human Thyroid Receptor alpha (THRa1) (AID 2283014; active = hit-call score of the fitted dose curve at least 0.9, where 1 is the maximum)
Method in brief: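 Reporter transcript induction, read by capillary electrophoresis of 6-FAM-labelled RT-PCR products, reflects activity of a transfected THRa1-Gal4 fusion in HepG2 liver cells. Cells were dosed for 24 h; activity was fitted in the positive direction against DMSO.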

[17] = target: human Retinoic Acid Receptor gamma (RARg), RARG (gene 5916) (UniProt P13631); assay: ATG_RARg_TRANS: Attagene TRANS-FACTORIAL HepG2 Assay for human Retinoic Acid Receptor gamma (RARg) (AID 2283009; active = hit-call score of the fitted dose curve at least 0.9, where 1 is the maximum)
Method in brief: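 HepG2 transiently transfected with GAL4-UAS reporter units and chimeric NR-Gal4 constructs; 24 h compound exposure. Reporter mRNA quantified by RT-PCR, FAM labeling, HpaI digestion and capillary electrophoresis; gain-of-signal versus DMSO.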

[18] = target: human RAR-related Orphan Receptor gamma (RORg), RORC (gene 6097) (UniProt P51449); assay: ATG_RORg_TRANS: Attagene TRANS-FACTORIAL HepG2 Assay for human RAR-related Orphan Receptor gamma (RORg) (AID 2283011; active = hit-call score of the fitted dose curve at least 0.9, where 1 is the maximum)
Method in brief: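 First, HepG2 liver cells were transfected with GAL4-UAS-driven reporter constructs and the RORg-Gal4 fusion. Next, they were treated with chemical for 24 h. Finally, reporter mRNA was quantified by RT-PCR and capillary electrophoresis, with upward activity fitted against DMSO.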

[19] = target: human Retinoic Acid Receptor beta (RARb), RARB (gene 5915) (UniProt P10826); assay: ATG_RARb_TRANS: Attagene TRANS-FACTORIAL HepG2 Assay for human Retinoic Acid Receptor beta (AID 2283004; active = hit-call score of the fitted dose curve at least 0.9, where 1 is the maximum)
Method in brief: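 Transient transfection of HepG2 with multiple reporter units → chemical dosing, 24 h → total RNA isolation → RT with oligo(dT) → reporter-specific PCR, 6-FAM primer extension, HpaI digest → capillary electrophoresis. Positive direction vs DMSO control.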

[20] = target: Retinoic acid receptor alpha (Homo sapiens) (UniProt P10276); assay: ATG_RARa_TRANS: Attagene TRANS-FACTORIAL HepG2 Assay for human Retinoic Acid Receptor alpha (RARa) (AID 2283005; active = hit-call score of the fitted dose curve at least 0.9, where 1 is the maximum)
Method in brief: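 HepG2 transiently transfected with multiplex GAL4-UAS reporter units including a human RARa–GAL4 chimera; 24 h compound exposure. Reporter mRNA quantified by RT-PCR, 6-FAM labeling and capillary electrophoresis; gain of signal versus DMSO.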

Measured: AC50

Sequence of human Retinoid X Receptor beta (RXRb), RXRB (gene 6257) (P28702 whole entry, looked up, the tested form may be a part): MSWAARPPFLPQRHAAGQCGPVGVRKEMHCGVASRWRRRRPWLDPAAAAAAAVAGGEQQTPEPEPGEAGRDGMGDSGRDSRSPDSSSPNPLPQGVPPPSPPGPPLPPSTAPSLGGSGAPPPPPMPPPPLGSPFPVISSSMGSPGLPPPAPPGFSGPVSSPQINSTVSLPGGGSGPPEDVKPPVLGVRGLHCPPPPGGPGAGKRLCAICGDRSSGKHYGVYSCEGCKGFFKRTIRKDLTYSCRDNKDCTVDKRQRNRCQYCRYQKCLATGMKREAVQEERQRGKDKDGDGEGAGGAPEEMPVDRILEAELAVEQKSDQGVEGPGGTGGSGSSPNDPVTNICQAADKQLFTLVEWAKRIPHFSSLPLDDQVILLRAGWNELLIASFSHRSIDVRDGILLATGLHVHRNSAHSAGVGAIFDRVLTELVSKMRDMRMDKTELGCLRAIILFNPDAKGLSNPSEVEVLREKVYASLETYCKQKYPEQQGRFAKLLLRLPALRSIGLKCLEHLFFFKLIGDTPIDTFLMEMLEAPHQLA
Sequence of Peroxisome proliferator-activated receptor gamma (Homo sapiens) (P37231 whole entry, looked up, the tested form may be a part): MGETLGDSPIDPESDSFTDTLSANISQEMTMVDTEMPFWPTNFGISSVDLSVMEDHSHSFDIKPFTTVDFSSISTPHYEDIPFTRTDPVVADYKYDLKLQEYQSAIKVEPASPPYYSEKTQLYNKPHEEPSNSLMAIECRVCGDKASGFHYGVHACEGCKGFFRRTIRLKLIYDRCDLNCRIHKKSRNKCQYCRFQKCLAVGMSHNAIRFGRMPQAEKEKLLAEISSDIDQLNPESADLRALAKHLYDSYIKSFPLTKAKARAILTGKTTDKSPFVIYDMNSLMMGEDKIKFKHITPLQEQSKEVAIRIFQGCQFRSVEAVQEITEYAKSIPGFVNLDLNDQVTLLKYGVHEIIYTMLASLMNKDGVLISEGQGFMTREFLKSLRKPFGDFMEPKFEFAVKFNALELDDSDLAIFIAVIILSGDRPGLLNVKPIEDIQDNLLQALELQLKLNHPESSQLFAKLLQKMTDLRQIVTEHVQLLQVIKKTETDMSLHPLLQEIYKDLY
Sequence of Nuclear receptor subfamily 1 group I member 2 (Homo sapiens) (O75469 whole entry, looked up, the tested form may be a part): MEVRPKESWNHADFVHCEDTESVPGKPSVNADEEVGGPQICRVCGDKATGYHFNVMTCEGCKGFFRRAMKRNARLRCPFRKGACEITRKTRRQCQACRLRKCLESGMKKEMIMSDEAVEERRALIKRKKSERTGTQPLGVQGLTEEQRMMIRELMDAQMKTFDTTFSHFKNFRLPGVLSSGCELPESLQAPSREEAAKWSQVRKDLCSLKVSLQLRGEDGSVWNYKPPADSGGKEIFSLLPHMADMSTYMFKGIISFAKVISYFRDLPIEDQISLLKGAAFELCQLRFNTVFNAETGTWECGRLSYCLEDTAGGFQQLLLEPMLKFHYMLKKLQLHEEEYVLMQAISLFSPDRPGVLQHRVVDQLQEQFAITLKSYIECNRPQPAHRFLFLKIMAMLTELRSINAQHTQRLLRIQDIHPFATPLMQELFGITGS
Sequence of human Thyroid Receptor alpha (THRa1), THRA (gene 7067) (P10827 whole entry, looked up, the tested form may be a part): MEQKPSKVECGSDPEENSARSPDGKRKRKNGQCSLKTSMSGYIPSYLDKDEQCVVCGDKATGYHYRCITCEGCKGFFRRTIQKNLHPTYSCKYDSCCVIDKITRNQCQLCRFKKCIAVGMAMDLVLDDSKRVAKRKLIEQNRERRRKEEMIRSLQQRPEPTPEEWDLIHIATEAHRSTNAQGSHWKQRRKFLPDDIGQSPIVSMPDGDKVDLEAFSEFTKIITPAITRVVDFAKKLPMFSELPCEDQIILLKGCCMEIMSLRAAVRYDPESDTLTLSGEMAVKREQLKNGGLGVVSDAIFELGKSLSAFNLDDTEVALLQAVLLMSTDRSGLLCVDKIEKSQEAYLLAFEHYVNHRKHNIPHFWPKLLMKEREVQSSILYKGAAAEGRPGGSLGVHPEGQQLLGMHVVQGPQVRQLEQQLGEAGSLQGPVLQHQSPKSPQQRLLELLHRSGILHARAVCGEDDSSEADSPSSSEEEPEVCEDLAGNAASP
Sequence of Retinoic acid receptor RXR-alpha (Homo sapiens) (P19793 whole entry, looked up, the tested form may be a part): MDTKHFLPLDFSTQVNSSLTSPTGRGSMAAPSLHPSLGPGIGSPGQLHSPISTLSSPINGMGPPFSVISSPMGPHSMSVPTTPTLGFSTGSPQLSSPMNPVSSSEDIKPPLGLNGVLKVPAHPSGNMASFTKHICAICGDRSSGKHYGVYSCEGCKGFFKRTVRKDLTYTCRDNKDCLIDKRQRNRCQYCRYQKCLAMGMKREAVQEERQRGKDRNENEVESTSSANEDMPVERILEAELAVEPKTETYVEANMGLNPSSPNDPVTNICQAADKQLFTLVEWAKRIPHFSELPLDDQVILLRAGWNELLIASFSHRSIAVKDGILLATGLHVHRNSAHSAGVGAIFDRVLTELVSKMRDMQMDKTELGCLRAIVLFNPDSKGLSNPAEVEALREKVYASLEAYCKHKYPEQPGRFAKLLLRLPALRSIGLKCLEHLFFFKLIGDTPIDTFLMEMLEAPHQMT
Sequence of E-selectin (Homo sapiens) (P16581 whole entry, looked up): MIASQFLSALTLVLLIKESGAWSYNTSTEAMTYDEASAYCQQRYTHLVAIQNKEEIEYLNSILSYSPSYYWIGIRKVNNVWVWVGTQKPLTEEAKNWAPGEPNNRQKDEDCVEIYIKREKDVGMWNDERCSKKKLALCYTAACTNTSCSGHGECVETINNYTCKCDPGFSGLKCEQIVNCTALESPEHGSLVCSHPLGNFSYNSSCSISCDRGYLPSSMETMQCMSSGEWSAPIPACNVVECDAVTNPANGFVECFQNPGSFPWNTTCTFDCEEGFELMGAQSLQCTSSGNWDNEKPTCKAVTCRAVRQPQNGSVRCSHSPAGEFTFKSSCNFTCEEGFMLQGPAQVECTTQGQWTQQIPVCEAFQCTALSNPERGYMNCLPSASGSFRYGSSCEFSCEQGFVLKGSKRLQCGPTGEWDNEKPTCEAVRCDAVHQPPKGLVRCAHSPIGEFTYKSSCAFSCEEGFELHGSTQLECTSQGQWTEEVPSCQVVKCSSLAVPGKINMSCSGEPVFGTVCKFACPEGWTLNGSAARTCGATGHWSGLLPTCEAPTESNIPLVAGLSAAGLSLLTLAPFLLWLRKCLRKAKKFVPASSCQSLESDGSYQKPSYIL
Sequence of human Retinoic Acid Receptor gamma (RARg), RARG (gene 5916) (P13631 whole entry, looked up, the tested form may be a part): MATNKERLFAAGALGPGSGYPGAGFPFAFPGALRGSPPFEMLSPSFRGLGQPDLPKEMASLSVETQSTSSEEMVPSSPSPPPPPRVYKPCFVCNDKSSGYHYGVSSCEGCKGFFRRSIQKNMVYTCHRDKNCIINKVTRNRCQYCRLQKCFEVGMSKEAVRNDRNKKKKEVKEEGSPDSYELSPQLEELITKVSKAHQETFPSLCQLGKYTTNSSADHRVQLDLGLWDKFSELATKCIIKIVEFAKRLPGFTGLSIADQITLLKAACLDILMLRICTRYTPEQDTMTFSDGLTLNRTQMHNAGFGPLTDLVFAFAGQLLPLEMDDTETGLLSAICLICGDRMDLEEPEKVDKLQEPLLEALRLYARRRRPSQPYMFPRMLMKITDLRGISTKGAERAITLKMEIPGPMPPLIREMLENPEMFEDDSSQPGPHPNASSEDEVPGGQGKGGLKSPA
Sequence of human Peroxisome Proliferator-activated Receptor delta (PPARd), PPARD (gene 5467) (Q03181 whole entry, looked up, the tested form may be a part): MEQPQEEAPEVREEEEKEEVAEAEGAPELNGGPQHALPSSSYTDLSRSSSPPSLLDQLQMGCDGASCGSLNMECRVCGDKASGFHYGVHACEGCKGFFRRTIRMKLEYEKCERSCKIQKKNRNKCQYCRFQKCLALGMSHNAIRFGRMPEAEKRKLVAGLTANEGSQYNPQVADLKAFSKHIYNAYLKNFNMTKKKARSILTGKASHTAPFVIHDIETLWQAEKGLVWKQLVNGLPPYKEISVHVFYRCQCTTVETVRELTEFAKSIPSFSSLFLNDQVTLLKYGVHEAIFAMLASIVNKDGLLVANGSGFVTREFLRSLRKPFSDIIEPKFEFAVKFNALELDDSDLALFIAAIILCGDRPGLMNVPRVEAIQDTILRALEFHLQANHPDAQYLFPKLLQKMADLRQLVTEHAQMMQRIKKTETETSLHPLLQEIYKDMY
Sequence of human Peroxisome Proliferator-activated Receptor alpha (PPARa), PPARA (gene 5465) (Q07869 whole entry, looked up, the tested form may be a part): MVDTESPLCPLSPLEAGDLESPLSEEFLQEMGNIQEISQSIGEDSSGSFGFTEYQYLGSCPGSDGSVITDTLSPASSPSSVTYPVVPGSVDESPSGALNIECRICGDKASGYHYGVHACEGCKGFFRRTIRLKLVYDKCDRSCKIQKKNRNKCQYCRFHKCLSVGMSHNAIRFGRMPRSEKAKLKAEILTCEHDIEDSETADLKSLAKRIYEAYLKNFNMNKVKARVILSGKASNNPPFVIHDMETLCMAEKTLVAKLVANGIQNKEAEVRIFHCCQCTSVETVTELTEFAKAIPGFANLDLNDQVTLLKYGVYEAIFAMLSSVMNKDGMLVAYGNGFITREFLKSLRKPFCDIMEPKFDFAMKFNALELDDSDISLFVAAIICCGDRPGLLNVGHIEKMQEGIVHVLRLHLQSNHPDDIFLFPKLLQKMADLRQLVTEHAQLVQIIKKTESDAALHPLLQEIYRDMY
Sequence of human Retinoic Acid Receptor beta (RARb), RARB (gene 5915) (P10826 whole entry, looked up): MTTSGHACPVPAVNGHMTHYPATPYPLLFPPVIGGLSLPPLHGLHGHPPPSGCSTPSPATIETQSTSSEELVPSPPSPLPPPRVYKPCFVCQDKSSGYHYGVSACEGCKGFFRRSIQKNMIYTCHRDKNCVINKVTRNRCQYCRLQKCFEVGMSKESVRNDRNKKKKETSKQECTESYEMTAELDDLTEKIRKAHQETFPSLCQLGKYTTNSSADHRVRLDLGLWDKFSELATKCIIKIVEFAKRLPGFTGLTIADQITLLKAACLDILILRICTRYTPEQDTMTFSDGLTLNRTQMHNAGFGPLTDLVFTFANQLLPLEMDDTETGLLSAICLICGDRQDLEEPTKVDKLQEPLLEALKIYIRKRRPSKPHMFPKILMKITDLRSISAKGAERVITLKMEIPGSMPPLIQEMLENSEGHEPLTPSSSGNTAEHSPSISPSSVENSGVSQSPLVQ

CCCCN(CCCC)N=O
not listed: [13] | [14] | [15] | [16] | [17] | [18] | [19] | [20]
inactive: all other assays above

CCOP(=S)(S)OCC
active: [5] 20.9 µM
not listed: [3] | [7] | [8] | [16] | [17] | [18] | [19] | [20]
inactive: all other assays above

O=P(OCC(Br)CBr)(OCC(Br)CBr)OCC(Br)CBr (configuration not stated)
inactive: [2] | [13] | [4] | [7] | [8] | [16]
active: [1] 17.4 µM | [5] 11.9 µM | [14] 2.68 µM | [6] 0.224 µM | [9] 17.4 µM | [10] 29.3 µM | [11] 17.4 µM

Cc1cccc(N)c1
not listed: [3] | [6] | [7] | [8] | [15] | [19] | [20]
inactive: all other assays above

FC(F)(F)C(F)(C(F)(F)F)C(F)(F)C(F)(F)CC1CO1 (configuration not stated)
not listed: [3] | [8] | [13] | [15] | [18]
inactive: all other assays above

CCC(C)(C)c1ccc(O)cc1
active: [6] 7.92 µM | [8] 9.83 µM
inactive: [1] | [2] | [4] | [5] | [14] | [7] | [9] | [10] | [11] | [12]

O=S1(=O)OCC2C(CO1)C1(Cl)C(Cl)=C(Cl)C2(Cl)C1(Cl)Cl (configuration not stated)
inactive: [1] | [13] | [4] | [17] | [7] | [9] | [10] | [11]
active: [2] 13.1 µM | [5] 25.1 µM | [6] 2.37 µM | [12] 24.1 µM

N#Cc1cc([N+](=O)[O-])ccc1N
active: [2] 4.4 µM
not listed: [13] | [16] | [17] | [19] | [20]
inactive: all other assays above

CCCCC(CC)COP(=O)(Oc1ccccc1)Oc1ccccc1 (configuration not stated)
inactive: [4] | [19] | [7] | [8]
active: [1] 20 µM | [2] 20 µM | [5] 7.38 µM | [14] 5.22 µM | [6] 0.296 µM | [9] 6.53 µM | [10] 8.12 µM | [11] 10.6 µM | [12] 9.37 µM
